# Experimental data taken from PubChem BioAssay (Tox21).
# Calls of active or inactive are those of the source. The call rests on the fitted dose curve; in most records, active means well fitted cell-killing curve with a large enough effect in the repeat runs; inconclusive means weak or mixed curves, or effect the other way; inactive means flat fitted curve, though single readings scatter.
# Experiment: qHTS assay to identify small molecule HDAC inhibitors - cell viability counter screen (AID 1259365); further: nearly all actives have a fitted effect of over 50% in size
# Conditions: HCT-116 viability, CellTiter-Glo ATP luminescence, 2 h; series mostly up to 92.4 µM
# Description: U.S. Tox21 Program National Center for Advancing Translational Sciences [NCATS] NIH Chemical Genomics Center [NCGC] U.S. Environmental Protection Agency [EPA] National Institutes of Environmental Health Sciences [NIEHS] National Toxicology Program [NTP] U.S. Food and Drug Administration [FDA] Tox21 Assay Overview: Histone deacetylases (HDACs) are a group of epigenetic enzymes that regulate gene expression by histone deacetylation. HDACs are capable of introducing epigenetic modifications and such aberrations contribute to the onset and progression of several human diseases, thus making HDACs a popular therapeutic target. For identifying endogenous class I/II HDAC inhibitors a homogenous, luminogenic HDAC I/II cell based assay was used to measure the relative activity of class I and II HDACs from cells. Wild type HCT-116 cells were used to screen Tox21 compound libraries for identifying class I/II HDAC inhibitors.
# Tox21 Assay Protocol Summary: HCT-116 cells were dispensed at 1,500 per well in 5uL of culture medium into white solid bottom 1536-well plates (Greiner Bio-One, Monroe, NC) using a Multidrop Combi (Thermo Scientific, Waltham, MA) dispenser. The assay plates were incubated at 37 C and 5% CO2 for an overnight, and then 23nL of compounds dissolved in DMSO and positive control were transferred using a Pintool station (Wako, San Diego, CA). The assay plates were incubated at 37C and 5% CO2 for 2hr. After compound treatment, 4uL of CellTiter-Glo reagent (Promega Corporation, Madison, WI) was added to each well of the assay plates using Flying Reagent Dispenser (FRD, Aurora Discovery, San Diego, CA) and incubated the assay plates at room temperature for 30min. The luminescence signal was quantified using a ViewLux plate reader (Perkin Elmer, Shelton, CT).
row,Compound,outcome
1,Oc1ccccc1Cl,inactive
2,O=C1CCCN1,inactive
3,CCOP(OCC)OCC,inactive
4,COC(=O)c1ccccc1C(=O)OC,inactive
5,O=S(=O)(c1ccc(O)cc1)c1ccc(O)cc1,inactive
6,CNC(=O)Oc1ccccc1OC(C)C,inactive
7,CN(C)[C@@H]1C(=O)C(C(N)=O)=C(O)[C@@]2(O)C(=O)C3=C(O)c4c(O)cccc4[C@@](C)(O)[C@H]3C[C@@H]12,inactive
8,Cc1ccccc1O,inactive
9,c1ccc2c(c1)oc1ccccc12,inactive
10,CC(C)OC(=O)Nc1cccc(Cl)c1,inactive
11,C=CC(N)=O,inactive
12,O=[N+]([O-])c1ccccc1,inactive
13,Nc1c(Cl)c(Cl)nc(C(=O)O)c1Cl,inactive
14,CC1C=[C-]C=C1.[C-]#[O+].[C-]#[O+].[C-]#[O+].[Mn],inactive
15,CC(Oc1ccc(Cl)cc1Cl)C(=O)O (stereo not given),inactive
16,O=c1[nH]c2ccccc2c(=O)o1,inactive
17,CC(C)(Cl)Cl,inactive
18,CCNc1nc(NC(C)C)nc(SC)n1,inactive
19,CC(=O)C=C(C)C,inactive
20,COC(=O)NC(=S)Nc1ccccc1NC(=S)NC(=O)OC,inactive

row,Compound,outcome
1,CCOP(=S)(OCC)SCCSCC,inactive
2,CC1OC(C)OC(C)O1 (stereo not given),inactive
3,CC(C)NC(=O)N1CC(=O)N(c2cc(Cl)cc(Cl)c2)C1=O,inactive
4,CCCN(CCC)c1c([N+](=O)[O-])cc(C(F)(F)F)cc1[N+](=O)[O-],inactive
5,Nc1ccc(Oc2ccc(N)cc2)cc1,inactive
6,CCOC(=O)c1ccccc1C(=O)OCC,inactive
7,CCC12COCN1COC2,inactive
8,CN(C)CCO,inactive
9,CN(N=O)c1ccccc1,inactive
10,Clc1cccc(Cl)c1Cl,inactive
11,O=[N+]([O-])c1ccc(Oc2ccc(Cl)cc2Cl)cc1,inactive
12,O=S(=O)(c1ccc(Cl)cc1)c1cc(Cl)c(Cl)cc1Cl,inactive
13,COC(=O)c1ccccc1N,inactive
14,CC(C)(C)OOC(C)(C)C,inactive
15,CCC(C)(CC)c1cc(NC(=O)c2c(OC)cccc2OC)on1,inactive
16,CC(C)=C[C@@H]1[C@@H](C(=O)OCc2coc(Cc3ccccc3)c2)C1(C)C,inactive
17,C[C@]12CC[C@H]3[C@@H](CC[C@@]45O[C@@H]4C(O)=C(C#N)C[C@]35C)[C@@H]1CC[C@@H]2O,inactive
18,O=NN1CCCCCCC1,inactive
19,CC(C)(C)OOC(=O)c1ccccc1,inactive
20,[O-][Cl+2]([O-])O,inactive
